Among all 53,000 sequences or so, about 3,700 (7%) were called active. The full list was thinned out, with actives kept by preference. Values without a mark were called inactive.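 How the source made its calls: active means gene knockdowns whose robust z-score for IL-1 alpha signal is at least 2 or at most -2, so actives lie on both sides; inactive means the rest.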

Consider 108 sequences from PubChem BioAssay AID1508600 (Functional Genomics Laboratory (NCATS/FGL), 2020).

This assay can be described thus: Components of the Cytosolic LPS Sensing Pathway: Gene Identification via Genome-wide siRNA Screen.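 Further: robust z of the log signal after scaling to non-targeting control siRNA wells of the plate.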 The conditions noted are these: RAW264.7 macrophages, IL-1a HTRF, actives lie on both sides, screened at 100 nM (by protocol), cells primed 5 h with Pam3CSK4 first. Summed up: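 Cells (RAW264.7, 1×10^4 per well) were transfected with siRNA at 100 nM and cultured 48h at 37 degrees C. Pam3CSK4 was added for 5 hours; LipidA transfection followed for 24 hour. IL-1a was then measured by HTRF.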
Take GCUGUGUAGCAUUUUAACATT against Ank2: the z-score was -0.0376. On to GCUCCUGUACAGUUCAAACTT against Mrpl17, for which the z-score is 0.0768.

Consider GGCAAUGGCACUGAAGUCATT against Olfr994, for which the z-score was -0.0376. Consider GGAGAGCGAAGAAAAAAUGTT against Birc2, for which the z-score was -0.852. GGUGAUGGUCCAGAUUAACTT against Plpbp: the z-score is -0.0895. Turning to GGCUUUCUUCAACCUGAGUTT against Duoxa1, the z-score was -2.43 (active). The result for CGCAAGCCUGACAUACUGCTT against Etv3 reads 0.382; that for GGCAUCUAUACCAGUAAUATT against Mllt6, -0.562. Then GGUAAUGAGCAGAUGAAGCTT against Sgta, with 0.622; and GCCAUGAGACACCUUCUCUTT against Olfr843, with -1.96.

In the case of GCAUGCACUUAAGAUUCUATT against Lypd6b, the z-score is 0.595. Then GGAGUUUGAACAUAUGAAGTT against Rcn1, with -0.417; and GGAGCUAGACAAAACUAAATT against Vmn2r81, with -0.882.

For the sequence GGGCAUGAAAGAAUUCUUATT against D130040H23Rik, the z-score is -2.83 (active). The result for GGAACUCAGUCAGGACCAATT against Hnf4aos reads 0.954; that for GCCGUAGGUUAGAGAAUCGTT against Nxnl1, -0.348; that for CGAGGAUGAGUUCAGUGAGTT against Pdcl3, -1.19. Consider GGUUAGAAUAUGCAGAACATT against Arntl, for which the z-score is -0.525.

As to GCGCAAUAUAGAGUCAUCATT against Rnls, the z-score is -2.83 (active). With CCAAGAUAGUCCCUAUCCCTT against Scamp3, the z-score was 0.346. Then GGUUUCUUCUUCUGUUCAUTT against Ostc, with 1.13; and GGACCUUGGGCAGAUUCAATT against Atp10d, with 0.54. With GCCACCAAGUACUUUGGUUTT against Vmn1r76, the z-score was 1.34. Take GUCUGAACUUCUUAGCAUCTT against Uchl4: the z-score is 0.788. Then GGCUAUGGGAAUCAUGAAUTT against H2bc18, with -2.84 (active).

CCAAAUAACCUGCUACGAGTT against Ffar2: the z-score was 0.905. Then GGGAAGGCACACCAUAGAATT against Zfp369, with 1.11.

With CCUUCAUUGGUUAGCAUGUTT against Rbl2, the z-score was -0.424. Regarding GGGCUCCUGAGCCUCUUAATT against Sprr1a, the z-score is 2.29 (active).

With CCAUAUGUGAUUUGUCUUGTT against Cacnb2, the z-score is -0.706.

As to GGAAAAAAUCACAUUGACUTT against H2ac6, the z-score is -0.835.

GGAAGAUCUACAUCGUGGGTT against Klhl26: the z-score is 0.341. As to GCAGGAUUUUCACCAACAGTT against Gh, the z-score is -0.215. The result for GUCAUCAAUCAAGUCUUGATT against Olfr1408 reads -0.0822; that for CCUUGCUACUCUGAUAACGTT against Tmeff1, 0.761.

For the sequence GGCUGACUUCGUUUUCAUGTT against Derl3, the z-score was -2.01 (active).

For the sequence GGGCCACACAGAAAUGGUUTT against Ank1, the z-score is 0.994.

GGAACAUUUUGGAAAUGACTT against Fbxo25: the z-score was -0.625. The result for CCUGUUUUCCGACUUGUUGTT against Il4ra reads 0.809.

CCGAGUAAGUUUAACUAAGTT against Lrrc39: the z-score is -0.501. The result for GGUGGUGGGUCCAAUUUUUTT against Jpt1 reads 0.411; that for CGGUAAACAUCAGUAAUGATT against Drd5, 0.0608. The result for GGCGAAAGUGCUUUUCCUGTT against Gbp8 reads 1.03; that for GCCCUGGAUCAUUGAGUGATT against Atp2b1, 0.749; that for GGGCUAGCAUCACAGUUUUTT against Tigd3, 2.3 (active).

GGGCAAUGUUUGUCACUAATT against Akr1b10: the z-score is 1.55. Then GGAUGCUCACCUUCAAAUUTT against Il2, with 2.33 (active); and GCUGUCCUUCUAUAACCCATT against Frmd5, with -1.68; and CCUACAGCCACCUAAUAGATT against Olfr1196, with -0.346. Then GCAUUUAAUGGCAUUACUGTT against Otol1, with 0.596; and GCCUUUGUGGACCAUCCAATT against Thy1, with -0.954. The result for GGAGAAAGAGCAGAGUCUGTT against Cep250 reads -2.04 (active); that for CCAGGUUGAUGAUUUCAACTT against Tbcc, -1.43; that for GCAGACAGUAAAUUGGUAATT against Mab21l3, 0.915. Turning to GGUUACCUAGAAGUGGACUTT against Igsf6, the z-score was 0.201. Regarding GGAGAACAAGAUCCUGGAGTT against Ccdc39, the z-score is 1.73. For the sequence CCAUGGUUACCGUGUACUATT against Olfr1513, the z-score was -0.312. For GGAUCAGUACCUGUGAUGGTT against Adamdec1, the z-score was -2.07 (active).

With GGUGAAACAGCGAAUAGGUTT against Zfp428, the z-score was -0.168. The result for GAGUGGUUUCUAAUUCGUATT against A830031A19Rik reads 2.56 (active); that for GUGUGAACAGAGGCAGAAATT against Xlr3a, -2.46 (active). GGACCUUUAGCUGGUUUAGTT against Sowaha: the z-score was 0.559. CCCAGCUUUCAUCCUUUGUTT against Emc7: the z-score is 0.237. With CCACAAAGAAUGCAUUACUTT against Eml3, the z-score was -0.912. Then GGAGAUCAAAGAAUCUUGGTT against Arhgap45, with -4.45 (active); and CCUGACGAUUGAGUAUCAUTT against Tubgcp4, with -0.267.

For GCAGUACGAAAUGGUAUACTT against Chd6, the z-score is -1.7. Then GCUGUGACAGAAGCUUUCGTT against Vars2, with -0.201; and GCAUAGUCUUGUUAACCAGTT against Poldip3, with -0.689.

On to GGUGUCCACGGUGGUUUGATT against Pfn1, for which the z-score is -0.268. For the sequence GCAUCGUGCAGAAUUUUGCTT against Ephb1, the z-score was -1.04. As to CGAAGUGAAAAGUAUGACCTT against Lrrc72, the z-score was -0.083. Turning to GGUACUACUGUGGCUAAGCTT against 1700120K04Rik, the z-score is 2.71 (active). With GGGAUUCAGAGUCAAGAUUTT against Thpo, the z-score is -0.275. Then GGUUUCUUUCUCUGAGUUUTT against Man2a1, with 1.62; and GCCCAAGCUUUUAUCAAGATT against Frmd4b, with 1.48. For the sequence “GGCCAAGUUUGACAAGGAATT against Nap1l5”, the z-score was 2.32 (active).

With GGCGAUUUACAAGCUGAAGTT against Guca1b, the z-score is 0.566. As to “GGAUUCUGUGCUUUCCUGGTT against Pomt2”, the z-score is -0.77. Then GGCCAUUUUGGAUCAUACATT against Actl6a, with -1.06. Then CCCUUGAUUAAGUGGAUUATT against Tgfa, with 1.19; and CGGAUGAGGUUUCUUUUAUTT against Phkb, with 0.415. As to GAGACACUUGUGCUGUAGGTT against F730035P03Rik, the z-score is 0.108. The result for GGGAACGCAACAUUUCUCCTT against Oxld1 reads 2.34 (active); that for GUUUUACAAAUUCCUCCAUTT against Olfr1447, 0.345.

As to CCUUACCCUGUUAUACAAGTT against Hirip3, the z-score is 2.69 (active). Then CCAGUAAACCUACAUGUUCTT against Htr3b, with -0.024; and GGCUAUACCCUGAAAUAUUTT against Slitrk4, with -0.00892; and GCUUCCUAACCAGGUUUGATT against 4430402I18Rik, with 2.1 (active). Then GGCUAAGGGUAACGUGCUGTT against Bri3, with -0.263; and GGGAUAGUUACCUAAGACATT against Adarb2, with 0.593; and GGAAUGCUUAGUGAAAUUUTT against Ahctf1, with 0.481.

For GGAAAAAAGAUGAAUUGCCTT against Cbx8, the z-score is 1.63. Regarding GGACUUGCUAAGAGACCAATT against Cntn2, the z-score was 4.74 (active). The result for GGAUGCUAGACUAAUACUATT against Slc25a32 reads 1.3; that for GGAAAACUCAAAGUGCUGATT against Paqr7, 0.512; that for GGGAGAGCUGCUGUUUUUCTT against Rxfp3, 1.46. With GCAUGCGACUCUGUUCUCGTT against Gtf2a2, the z-score was -0.228.

As for CGGGAAGAAGUUCAUAAAUTT against Topbp1, the z-score was 0.36. For GGAGUUGGAUAUUCUAAAATT against B3gntl1, the z-score is -0.64. For “CCUGAGUCUCGGUUCACAATT against Kif12”, the z-score is -2.13 (active).

Consider GGAACACUCCAGUUUGAAUTT against Thsd1, for which the z-score is 1.09.

As for GGUUAGAGAUUGUUCUGUUTT against Olfr267, the z-score is 2.02 (active).

For CGAGCUUGCUAUCGGGAAGTT against Defb7, the z-score is -0.902. For the sequence CCGAUCUGAUAUAGUAGAATT against Stk31, the z-score was 2.18 (active). Then GCACUGUGAAUUUGUCAUUTT against Umps, with 1.22; and GGUAUUUAAUGGAAGCCUGTT against Acp7, with -0.537; and “GGAUGUUAAAGCAAGUGUATT against Olfr1153”, with 0.169.
